Measurements: PubChem BioAssay AID1159580 (chemical genetic matrix, 2015)
Among all 5,500 compounds or so, about 2,000 (36%) were called active. Not shown: some 18% with an inconclusive outcome. Rule as the data show it: active = normalized growth mostly below about 0.91 (no sharp cut-off); inconclusive = no clear call, values can overlap the other calls; inactive = mostly above about 0.92. Some of the results follow.

Assay: chemical genetic growth profiling, strain panel (AID 1159580);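 also: tested at 20 µM; growth read once vehicle control cultures reached saturation at 30 °C; 1 = growth at the plate median or of vehicle wells; lower values mean less growth of the strain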
Details: S. cerevisiae deletion strains, growth OD
[1] = locus YAL013W, strain DEP1, active compounds read low
[2] = locus YDR150W, strain NUM1, active compounds read low
[3] = locus YGR078C, strain PAC10, active compounds read low
[4] = locus YHR030C, strain SLT2, active compounds read low
[5] = locus YJR075W, strain HOC1, active compounds read low
[6] = locus YMR263W, strain SAP30, active compounds read low
[7] = locus YNL153C, strain GIM3, active compounds read low
[8] = locus YNL322C, strain KRE1, active compounds read low
[9] = locus YPL055C, strain LGE1, active compounds read low
[10] = locus YPL241C, strain CIN2, active compounds read low
[11] = locus YAL040C, strain CLN3, active compounds read low
[12] = locus YCL061C, strain MRC1 (second series), active compounds read low
[13] = locus YDR363W, strain ESC2, active compounds read low
[14] = locus YER002W, strain NOP16, active compounds read low
[15] = locus YNL175C, strain NOP13, active compounds read low
[16] = locus YNL197C, strain WHI3, active compounds read low
[17] = locus YNL224C, strain SQS1, active compounds read low
[18] = locus YOR083W, strain WHI5 (second series), active compounds read low

Measured: normalized growth

CCN(CC)C(=O)c1[nH]c(C)c(C)c1C
inactive: [1] 1.01 | locus YBR229C, strain ROT2, active compounds read low 1 | locus YCL061C, strain MRC1, active compounds read low 1.01 | locus YDL101C, strain DUN1, active compounds read low 0.994 | [2] 1.01 | locus YEL061C, strain CIN8, active compounds read low 0.985 | [3] 1.01 | locus YGR229C, strain SMI1, active compounds read low 1.02 | [4] 1 | locus YHR087W, strain rtc3, active compounds read low 0.998 | locus YJR043C, strain POL32, active compounds read low 0.997 | [5] 1.01 | locus YLR039C, strain RIC1, active compounds read low 1.02 | locus YLR058C, strain SHM2 (second series), active compounds read low 1.01 | locus YLR085C, strain ARP6, active compounds read low 1.03 | locus YLR262C, strain YPT6, active compounds read low 0.995 | locus YML094W, strain GIM5, active compounds read low 1.02 | locus YMR219W, strain ESC1, active compounds read low 1.02 | [6] 1.01 | [7] 1 | locus YNL298W, strain CLA4 (second series), active compounds read low 1.01 | [8] 0.985 | locus YNR030W, strain Alg12, active compounds read low 1 | locus YOL006C, strain TOP1, active compounds read low 1.04 | [9] 1.02 | [10] 0.994 | locus YPR135W, strain CTF4, active compounds read low 1.06

COC(=O)[C@@H]1[C@H]2C[C@H]3c4[nH]c5ccccc5c4CCN3C[C@@H]2CC[C@@H]1O
inactive: [1] 0.98 | [11] 1.03 | [12] 0.99 | [2] 1.01 | [13] 0.981 | [14] 1 | [3] 0.987 | [5] 0.98 | [6] 0.987 | locus YMR307W, strain GAS1, active compounds read low 1 | [15] 1 | [16] 0.984 | [17] 0.981 | [8] 0.952 | [18] 0.975 | [9] 0.983

O=C(O)Cc1cnc[nH]1
inactive: [1] 1.04 | [11] 1.04 | [12] 1.02 | [2] 1.04 | [13] 1.02 | [14] 1.01 | [4] 0.992 | locus YHR079C, strain IRE1, active compounds read low 1.01 | locus YJL095W, strain BCK1, active compounds read low 1 | locus YJR066W, strain TOR1, active compounds read low 0.985 | locus YLR113W, strain HOG1, active compounds read low 1 | [7] 1.03 | [15] 1 | locus YNL183C, strain NPR1, active compounds read low 0.938 | [16] 1.01 | [17] 1 | [8] 1.02 | [18] 1.01 | locus YOR231W, strain MKK1, active compounds read low 1 | [10] 1.01 | locus YPL256C, strain CLN2, active compounds read low 1
